gsp antagonist = antagonists of gsp mutant (McCune-Albright syndrome). gsp-mutant cells, cAMP HTRF, 30 min. Potency, µM (highest dose often 76.9 µM), inactives show at the highest dose activity change, negative = inhibition, hits mostly inhibitors. actives 0.4% (n = 340,000). AID 624288; calls by dose curve; cell line not stated here;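 note: intracellular cAMP measured with PDE inhibitor Ro 20-1724 present during compound exposure; potency is the fitted concentration of half-maximal effect; % is set by controls: 0 for no effect and ±100 for the full control effect; nearly all actives have a fitted effect of over 65% in size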
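Cells, 2000/well, grown 16–24 h in DMEM 10% FBS with 0.5 mg/ml G418, then compounds plus […] (300 uM addition stock), 30 min at 37C. cAMP read by HTRF (cAMP-d2 and anti-cAMP antibody-K in lysis buffer) after 30 min RT.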
gsp ag = activates gsp, the McCune-Albright syndrome mutation; AID 624287; gsp mutant cells, cAMP HTRF, 30 min; actives 0.13% (n = 340,000); Potency, µM (top dose mostly 76.9 µM), for inactives: at the highest dose activation (cAMP increase), usual class: activators; active = well fitted activation curve with a large enough effect; inconclusive = small, poorly fitted or top-dose-only effect, or another doubt; inactive = no such curve, though single readings can be large or run the other way; cell line not stated here;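 note: phosphodiesterase inhibitor Ro 20-1724 added with compounds to block cAMP breakdown; potency is the fitted concentration of half-maximal effect; nearly all actives have a fitted effect of over 60% in size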
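Cells stably selected in G418 were plated at 2000/well, grown 16-24 hr, then given compounds in DMSO with the PDE inhibitor […] (300 uM solution added) for 30 min at 37C; cAMP was read by HTRF.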
Akt phos inh = Akt phosphorylation inhibition. Neuro2A IGF-stimulated pAkt S473 HTRF, 20 min; stronger effect = lower value. actives 0.32% (n = 360,000). activity change, % for hits at 50 µM; in the data active = activity change below about -80%; inconclusive = mostly about -51% to -80%; note: % is set by controls: 0 for no effect and ±100 for the full control effect
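Neuro2A cells in DMEM with 0.5% FBS, overnight at 37 deg C, given compound at single 50 µM final, then IGF (6 nM final) for 20 min at 37 deg C. Lysed; phospho-Akt Ser473 by HTRF after 24 h, 665/615 ratio.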
ClpP mod = qHTS Assay for Activators of ClpP | ATP-dependent Clp protease proteolytic subunit (Bacillus subtilis (strain 168)), P80244 | purified B. subtilis ClpP, FRET peptide cleavage, 20 min | Potency, µM (highest dose often 57.5 µM), for inactives: top-dose activity change, negative = active | actives 1.9% (n = 340,000) | AID 651965, 2013; active = well fitted falling curve with a large enough effect; inconclusive = small, poorly fitted or top-dose-only effect; inactive = no such curve, though single readings can be large or run the other way; note: potency is the fitted concentration of half-maximal effect; the source files actives as falling curves though it sought activators and does not explain the sign; nearly all actives have a fitted effect of over 65% in size
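Buffer: 100 mM Tris/HCl pH8, 100 mM KCl, 0.05% low protease BSA, 2.5% glycerol, 0.01% Tween-20. ClpP 10 microg/mL final; 20 min RT; delta FRET normalized to ADEP and DMSO controls.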
RXFP1 antagonist = RXFP1 (human) relaxin receptor antagonism. Q9HBX9. HEK293-RXFP1, relaxin-stimulated cAMP HTRF, 30 min; stronger effect = lower value. activity change, negative = inhibition, % at 57.5 µM. actives 0.59% (n = 350,000);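 active = activity change of -60% or lower, but not beyond a set lower limit; inconclusive = change between -60% and -40%, or beyond the set limit; inactive = change above -40%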; note: % is set by controls: 0 for no effect and ±100 for the full control effect
Target sequence (Q9HBX9 whole entry, looked up): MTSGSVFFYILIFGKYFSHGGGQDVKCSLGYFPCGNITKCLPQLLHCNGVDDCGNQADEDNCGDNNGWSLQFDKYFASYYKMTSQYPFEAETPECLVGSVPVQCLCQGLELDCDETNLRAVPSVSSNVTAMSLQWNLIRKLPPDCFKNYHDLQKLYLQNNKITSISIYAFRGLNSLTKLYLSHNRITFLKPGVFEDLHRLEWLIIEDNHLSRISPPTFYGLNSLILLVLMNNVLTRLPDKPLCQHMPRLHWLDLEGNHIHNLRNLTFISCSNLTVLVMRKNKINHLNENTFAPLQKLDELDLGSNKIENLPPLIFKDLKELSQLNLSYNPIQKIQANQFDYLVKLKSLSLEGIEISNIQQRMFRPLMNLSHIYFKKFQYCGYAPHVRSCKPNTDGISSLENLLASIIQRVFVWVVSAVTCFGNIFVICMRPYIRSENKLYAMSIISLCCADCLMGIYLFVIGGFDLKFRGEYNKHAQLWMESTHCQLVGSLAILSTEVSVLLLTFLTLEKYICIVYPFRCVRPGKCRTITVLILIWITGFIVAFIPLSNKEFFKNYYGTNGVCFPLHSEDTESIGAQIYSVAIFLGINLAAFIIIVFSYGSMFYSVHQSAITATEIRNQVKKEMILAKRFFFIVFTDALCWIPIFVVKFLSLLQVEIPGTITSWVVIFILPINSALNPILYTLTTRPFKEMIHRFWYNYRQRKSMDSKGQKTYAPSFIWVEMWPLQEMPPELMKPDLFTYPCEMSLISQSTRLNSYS
RXFP1 ag = agonists of human relaxin receptor RXFP1 | Q9HBX9 | HEK293T-RXFP1 cAMP TR-FRET, 30 min; response scale: percent of porcine relaxin response, buffer zero | Potency, µM (highest dose often 57.5 µM), without a hit: at the top dose activation, hits mostly activators | actives 0.3% (n = 370,000); active = well fitted activation curve with a large enough effect; inconclusive = small, poorly fitted or top-dose-only effect; note: potency is the fitted concentration of half-maximal effect; % is set by controls: 0 for no effect and ±100 for the full control effect; nearly all actives have a fitted effect of over 60% in size
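HEK293T cells stably expressing RXFP1 were pretreated with the PDE4 inhibitor Ro 20174, exposed to compounds for 30 min at 37C, lysed, and cAMP was read by TR-FRET. Data normalized to buffer (basal) and 29 nM porcine relaxin (100%).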
Active calls of the source: *; i = inactive; ? = inconclusive; . = not tested or not shown; ! = a repeat was not active; [ ] = remark or other dose. Sampled rows, rich in hits. Any-hit rate of the full collection: about 2.7%.

SMILES	gsp antagonist	gsp ag	Akt phos inh	ClpP mod	RXFP1 antagonist	RXFP1 ag
CCN(CC(=O)Nc1ccc(OC)cc1)C(=O)c1oc2c(Cl)cccc2c1C	-17.9%	2.7%[15.4 µM]	i	.	-99.8*	0.0%
O=C1COc2ccc(S(=O)(=O)Nc3ccc(F)cc3)cc2N1	-1.6%	2.24µM*	i	-1.6%	33.2	0.9%
COc1ccc(N2CCN(c3nc4ccccc4n4c(C)nnc34)CC2)cc1	.	.	.	-2.2%	-0.1	-0.2%
O=C(NCCCN1CCCC1=O)c1cc(-c2ccc(F)cc2)nc2ccccc12	-8.4%	1.4%[15.4 µM]	i	8.91µM*	-5.4	.
COC(=O)c1ccccc1NC(=O)NCc1cccnc1	1.2%	?	i	28.2µM*	-1.6	3.3%
Cc1cccn2cc(CNC(=O)CC3CCCC3)nc12	-8.8%	4.6%	i	31.6µM*	-3.3	3.2%
COc1cc(OC)cc(-c2cc3nc4c(c(N5CCN(c6ncccn6)CC5)n3n2)CCCC4)c1	9.7%	3.5%	i	35.5µM*	-18.6	2.4%
Cc1cc(C)n2nc(SCc3nnc(-c4ccccc4Br)o3)nc2n1	-6.5%	1.1%[15.4 µM]	i	17.8µM*	10.6	11.6%
COc1ccc(CCn2c(=S)[nH]c(=O)c3[nH]cnc32)cc1OC	.	.	.	-1.1%	.	.
Cc1ccc(C(C)C)c(OCC(=O)N2CCC(c3nc4ccccc4o3)CC2)c1	.	.	.	1.9%	-98.3*	2.1%
Nc1ccc2c(c1)C(=O)c1ccc(Br)cc1-2	-12.7%	3.6%[15.4 µM]	i	0.7%	-3.6	.
O=S(=O)(Cc1cc(NCc2ccccc2)nc(-c2ccccn2)n1)c1ccccc1	2.4%	3.2%[15.4 µM]	i	.	-5.8	0.5%
Cc1nc(-c2cn[nH]c2)c2cc(C)oc2n1	22.6%	-11.1%	i	28.2µM*	4.7	2.3%
O=C(NCCCCc1ccccc1)c1nn(-c2ccccc2)nc1CO	.	.	.	?	-69.2*	0.1%
N#Cc1c(C(F)(F)F)cc(-c2ccco2)nc1SCc1ccccn1	-11.8%	-24.2%	i	31.6µM*	25.1	5.5%
Cc1ccccc1CS(=O)(=O)c1nnc([C@H](CC(C)C)NC(=O)OC(C)(C)C)o1	14.2%	1.6%	i	-1.1%	-26.5	0.4%
Cc1ccc(C2Nc3ccc4ccccc4c3C3=C2C(=O)CC(C)(C)C3)o1 (configuration not stated)	?	22.0%	i	14.1µM*	-7.1	2.6%
CCOC(=O)c1nn(-c2ccc3c(c2)OCCO3)cc1O	-4.5%	20.2%[15.4 µM]	i	.	-5.1	5.0%
CCOC(=O)C(O)c1ccccc1 (configuration not stated)	.	.	.	.	-6.2	.
O=C(Cc1ccccc1)Nc1nnc(-c2ccco2)o1	-37.2%	7.3%[15.4 µM]	i	.	-4.7	-0.7%
Cc1cc(NC(=O)C(C)SCC(=O)Nc2cc(C(F)(F)F)ccc2N2CCOCC2)no1 (configuration not stated)	3.1%	2.5%[15.4 µM]	i	.	-71.6*	0.4%
N#Cc1nc(-c2ccc(OCc3ccccc3)cc2)oc1NCCN1CCOCC1	.	.	.	.	.	-1.2%
Cc1cc(C)cc(N2C(=O)N(c3ccccc3C)C3CS(=O)(=O)CC32)c1 (configuration not stated)	-9.5%	-17.0%	i	1.1%	1.5	0.7%
COc1ccc(OCCC(=O)OCC(=O)NCc2ccco2)cc1	-23.6%	25.5%	i	0.1%	-3.5	0.7%
Cc1cccc(C(=O)NNC(=O)c2cc3cc4ccccc4nc3s2)c1	?	-25.9%	i	22.4µM*	-7.9	-1.1%
SMILES	gsp antagonist	gsp ag	Akt phos inh	ClpP mod	RXFP1 antagonist	RXFP1 ag
Cc1ccccc1-c1noc(-c2ccc(N3CCN(C)CC3)c([N+](=O)[O-])c2)n1	.	.	.	1.0%	.	2.1%
O=C(COc1c(Br)cc(Br)c2cccnc12)N1CCCCC1	-4.0%	6.31µM*	i	-4.0%	8.0	?
Cn1c(N)c(S(=O)(=O)c2ccc(Br)cc2)c2nc3ccccc3nc21	1.1%	-8.0%	i	14.1µM*	-4.6	0.3%
N#CSCC(=O)O	.	.	.	.	-20.7	.
O=C(CC1C[C@H](C(=O)N2CCOCC2)[C@@]2(CCC3CCCC3)c3[nH]c4ccccc4c3CCN2C1=O)NCC12CC3CC(CC(C3)C1)C2 (some centres not stated)	1.2%	.	i	1.6%	.	.
CCCCCCCNC(=O)COc1ccc2c(c1)C(=O)CC(C)(C)O2	-0.9%	-0.3%	i	28.2µM*	2.9	3.4%
Cc1ccnc(Nc2nc(-c3ccc(F)cc3)cs2)c1	-26.6%	2.3%[15.4 µM]	i	-0.8%	-66.3*	-0.4%
CC(C)c1ccc(Nc2ncnc3c2nc2n3CCCC2)cc1	.	.	.	-1.0%	-8.0	2.6%
COc1cc(C2C(C#N)=C(N)Oc3cc(C)n(CCc4ccccc4)c(=O)c32)cc2c1OCO2 (configuration not stated)	23.5%	16.4%	-87.9%*	-12.9%	4.6	1.9%
CN(C)c1ccc(C=O)c(O)c1	.	.	.	-3.1%	.	.
CC(C)Nc1nc(Cl)nc(NCCOc2ccccc2)n1	11.8%	-1.8%[15.4 µM]	i	.	-9.4	-0.7%
COc1ccc2[nH]c(=O)c(CN(Cc3cccnc3)Cc3nnnn3CC3CCCO3)cc2c1 (configuration not stated)	5.1%	?	i	3.2%	-4.5	0.0%
Oc1ccc2ccccc2c1CN1CCN(C/C=C/c2ccccc2)CC1	-6.9%	-2.3%	i	.	-6.5	2.3%
CN(C)c1ccc(/C=C/c2c(Cl)cnc3ccccc23)cc1	.	.	.	0.8%	.	.
O=C(CC(C(=O)O)n1ccnc1)c1ccc(Cl)cc1 (configuration not stated)	.	.	.	0.7%	.	.
Cc1ccc(S(=O)(=O)N2CCN(C(=O)CSc3ncn[nH]3)CC2)cc1	4.8%	?	i	1.0%	-4.2	1.4%
Cc1cc(N2CCCN(C)CC2)nc2cc(Cl)ccc12	9.0%	-15.8%	i	31.6µM*	-16.3	0.0%
COc1ccc(OC)c(/C=C/c2sc3ccccc3[n+]2C)c1	.	.	.	1.1%	.	.
COc1ccc2[nH]c3c(Cl)ncnc3c2c1	19.5%	8.8%	i	-0.3%	19.8	9.5%
COc1ccccc1N(C(C)=O)C1=C(Cl)C(=O)c2ccccc2C1=O	.	-44.2%	i	7.3%	-86.6*	.
CCOC(=O)CNC(=O)c1ccc2[nH]c3ccccc3c2c1	2.3%	-13.0%	i	4.3%	-5.4	1.5%
COC(=O)Cn1cnc2c(nnn2-c2ccc(OC)cc2)c1=O	-1.1%	-41.7%	i	-1.0%	-5.5	2.5%
COc1cccc(Nc2cc(C)nc3nc(C)nn23)c1	-2.8%	-29.0%	i	-2.5%	.	0.3%

Compound activity: PubChem BioAssay, National Center for Advancing Translational Sciences (NCATS)
